What all share (design): scale not given: direction of the effect not stated beside the values
In test [1] the target is Protein translocase subunit SecA (Escherichia coli (strain K12)) (UniProt P10408). Kind of test: Assay to Identify E. coli SecA ATPase Inhibitors. Type of test: functional. The conditions noted are these: 30 µM.
The target of test [2] is T1, Ubiquitin-activating enzyme e1, putative (Leishmania donovani (strain BPK282A1)) (UniProt E9BSI1).
T1 sequence (whole entry): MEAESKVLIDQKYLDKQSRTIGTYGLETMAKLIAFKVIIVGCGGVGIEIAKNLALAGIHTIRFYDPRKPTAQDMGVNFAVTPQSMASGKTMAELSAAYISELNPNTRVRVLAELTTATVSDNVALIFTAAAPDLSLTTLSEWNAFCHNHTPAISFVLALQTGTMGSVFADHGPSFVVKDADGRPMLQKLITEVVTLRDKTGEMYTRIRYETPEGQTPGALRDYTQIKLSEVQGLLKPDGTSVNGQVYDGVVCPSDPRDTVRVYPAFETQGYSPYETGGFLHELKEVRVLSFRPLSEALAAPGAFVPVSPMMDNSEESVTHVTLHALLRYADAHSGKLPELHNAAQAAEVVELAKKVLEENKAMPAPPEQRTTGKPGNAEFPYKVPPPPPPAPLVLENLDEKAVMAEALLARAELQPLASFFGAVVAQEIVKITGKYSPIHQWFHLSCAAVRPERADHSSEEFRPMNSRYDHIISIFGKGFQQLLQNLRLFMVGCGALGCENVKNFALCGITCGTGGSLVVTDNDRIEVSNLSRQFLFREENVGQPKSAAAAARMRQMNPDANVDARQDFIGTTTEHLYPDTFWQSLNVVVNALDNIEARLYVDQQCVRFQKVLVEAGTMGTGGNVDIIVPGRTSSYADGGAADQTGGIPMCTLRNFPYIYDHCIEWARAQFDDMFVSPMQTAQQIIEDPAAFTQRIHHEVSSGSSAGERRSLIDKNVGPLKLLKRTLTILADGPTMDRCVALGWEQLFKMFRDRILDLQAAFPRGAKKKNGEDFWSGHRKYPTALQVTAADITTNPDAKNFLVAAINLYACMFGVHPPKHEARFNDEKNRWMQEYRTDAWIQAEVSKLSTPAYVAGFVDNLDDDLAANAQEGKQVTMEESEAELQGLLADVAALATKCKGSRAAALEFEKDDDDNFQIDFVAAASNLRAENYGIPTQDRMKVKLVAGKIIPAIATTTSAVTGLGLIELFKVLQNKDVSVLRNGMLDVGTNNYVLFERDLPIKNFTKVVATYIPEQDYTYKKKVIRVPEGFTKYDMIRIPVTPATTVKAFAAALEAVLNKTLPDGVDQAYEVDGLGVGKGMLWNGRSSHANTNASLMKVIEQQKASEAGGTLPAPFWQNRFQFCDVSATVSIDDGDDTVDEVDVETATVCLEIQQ
Nature of the test: Leishmania donovani Ubiquitin Activating Enzyme (LdE1). Type of test: functional. To be noted: 30 µM.

In test [3] the target is AMP-activated protein kinase, AMPK (Homo sapiens) (UniProt P54646+O43741+P54619+Q9UGJ0+Q9Y478+Q13131+Q9UGI9). Nature of the test: AMP-dependent Kinase enzyme assay. An in vitro enzyme assay that detects ADP turnover that is directly proportional to AMPK activity. This uses naive AMPK that is activated during the assay with MK-8722. To be noted: 30 µM. The class given is functional.

In test [4] the target is Sialic acid-binding Ig-like lectin 9 (Homo sapiens) (UniProt Q9Y336). Kind of test: Hs-Siglec9 ALPHAscreen SOP 20170721. The conditions noted are these: 10 µM.
The next test deals with Trypanosoma cruzi. Nature of the test: Trypanosoma cruzi phosphomannomutase and mannose-1-phosphate guanylyltransferase assay. Type of test: functional. To be noted: 10 µM.
Test [5] concerns the target T2, Arginase-2, mitochondrial (Homo sapiens) (UniProt P78540).
T2 sequence (whole entry): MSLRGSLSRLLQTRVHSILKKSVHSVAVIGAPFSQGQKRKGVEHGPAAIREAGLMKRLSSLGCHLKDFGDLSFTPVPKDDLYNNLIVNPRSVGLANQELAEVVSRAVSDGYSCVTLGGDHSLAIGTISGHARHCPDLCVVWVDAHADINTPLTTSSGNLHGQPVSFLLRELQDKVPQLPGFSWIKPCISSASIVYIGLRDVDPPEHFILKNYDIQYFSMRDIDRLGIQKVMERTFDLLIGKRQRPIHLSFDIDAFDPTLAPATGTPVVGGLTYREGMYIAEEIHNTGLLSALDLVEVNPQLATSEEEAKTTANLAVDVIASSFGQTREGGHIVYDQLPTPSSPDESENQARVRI
Nature of the test: in vitro enzyme assay to detect the production of urea directly proportional to the activity of Arginase II. Also: in the data most compounds retested in dose-response had high values. The class given is functional. To be noted: 33.3 µM.

The target in test [6] is T3, Proteasome subunit beta (Trypanosoma cruzi) (UniProt O96673).
T3 sequence (whole entry): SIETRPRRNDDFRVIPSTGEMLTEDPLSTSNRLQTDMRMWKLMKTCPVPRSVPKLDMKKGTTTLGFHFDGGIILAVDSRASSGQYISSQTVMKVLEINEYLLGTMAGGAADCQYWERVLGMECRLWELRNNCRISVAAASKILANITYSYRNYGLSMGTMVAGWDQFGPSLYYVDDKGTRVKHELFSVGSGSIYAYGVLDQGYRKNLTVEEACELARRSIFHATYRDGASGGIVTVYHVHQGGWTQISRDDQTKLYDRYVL
Nature of the test: Trypanosoma cruzi proteasome chymotrypsin-like activity (TcProtChymo) assay. Also: in the data most compounds retested in dose-response had high values. The class given is functional. The conditions noted are these: 9.37 µM.

For a further test, the species on record is Homo sapiens. Kind of test: To identify inhibition of the IFN signalling (Jak-Stat) pathway via expression of an eGFP reporter gene under the control of an IFN-stimulated response element (ISRE) containing MxA promoter. The conditions noted are these: 30 µM. Type of test: functional.
The target of test [7] is T4, Tyrosyl-tRNA synthetase, putative (Trypanosoma cruzi (strain CL Brener)) (UniProt Q4DSP6).
T4 sequence (whole entry): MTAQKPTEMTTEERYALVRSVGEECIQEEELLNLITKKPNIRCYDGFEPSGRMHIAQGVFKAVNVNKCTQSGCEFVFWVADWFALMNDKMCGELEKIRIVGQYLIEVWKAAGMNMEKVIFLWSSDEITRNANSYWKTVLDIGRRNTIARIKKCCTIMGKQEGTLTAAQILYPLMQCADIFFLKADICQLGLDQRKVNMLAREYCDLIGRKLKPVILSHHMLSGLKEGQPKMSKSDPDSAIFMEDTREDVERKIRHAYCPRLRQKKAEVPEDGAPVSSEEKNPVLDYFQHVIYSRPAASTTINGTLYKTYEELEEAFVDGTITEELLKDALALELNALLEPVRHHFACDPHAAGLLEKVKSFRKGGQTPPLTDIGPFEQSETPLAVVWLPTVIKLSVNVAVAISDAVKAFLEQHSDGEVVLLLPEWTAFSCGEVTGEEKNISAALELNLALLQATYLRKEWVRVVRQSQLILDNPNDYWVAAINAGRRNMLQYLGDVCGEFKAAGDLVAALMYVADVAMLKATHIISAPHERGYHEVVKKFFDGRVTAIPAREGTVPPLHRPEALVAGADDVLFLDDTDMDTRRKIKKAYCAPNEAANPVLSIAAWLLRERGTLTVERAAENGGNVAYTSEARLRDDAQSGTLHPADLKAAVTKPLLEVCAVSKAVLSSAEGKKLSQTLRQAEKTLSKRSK
Kind of test: Trypanosoma cruzi tyrosyl tRNA synthetase (TcYRS) _High Tyrosine SOP. Also: in the data most compounds retested in dose-response had high values. Type of test: functional. To be noted: 30 µM.

Test [8] deals with T4, Tyrosyl-tRNA synthetase, putative (Trypanosoma cruzi (strain CL Brener)). Kind of test: Trypanosoma cruzi tyrosyl tRNA synthetase (TcYRS) SOP. To be noted: 30 µM. The class given is functional.
The target of test [9] is Chromo domain-containing protein 1 (Saccharomyces cerevisiae (strain ATCC 204508 / S288c) (Baker's yeast)) (UniProt P32657). Nature of the test: ScCHD-1 Enzyme Inhibition Assay. Also: in the data most compounds retested in dose-response had high values. The class given is functional. The conditions noted are these: 30 µM.

For some of these results: Potency and affinity values are given separately.

Chain of Chromo domain-containing protein 1 (Saccharomyces cerevisiae (strain ATCC 204508 / S288c) (Baker's yeast)) (P32657 whole entry, the tested form may be a part): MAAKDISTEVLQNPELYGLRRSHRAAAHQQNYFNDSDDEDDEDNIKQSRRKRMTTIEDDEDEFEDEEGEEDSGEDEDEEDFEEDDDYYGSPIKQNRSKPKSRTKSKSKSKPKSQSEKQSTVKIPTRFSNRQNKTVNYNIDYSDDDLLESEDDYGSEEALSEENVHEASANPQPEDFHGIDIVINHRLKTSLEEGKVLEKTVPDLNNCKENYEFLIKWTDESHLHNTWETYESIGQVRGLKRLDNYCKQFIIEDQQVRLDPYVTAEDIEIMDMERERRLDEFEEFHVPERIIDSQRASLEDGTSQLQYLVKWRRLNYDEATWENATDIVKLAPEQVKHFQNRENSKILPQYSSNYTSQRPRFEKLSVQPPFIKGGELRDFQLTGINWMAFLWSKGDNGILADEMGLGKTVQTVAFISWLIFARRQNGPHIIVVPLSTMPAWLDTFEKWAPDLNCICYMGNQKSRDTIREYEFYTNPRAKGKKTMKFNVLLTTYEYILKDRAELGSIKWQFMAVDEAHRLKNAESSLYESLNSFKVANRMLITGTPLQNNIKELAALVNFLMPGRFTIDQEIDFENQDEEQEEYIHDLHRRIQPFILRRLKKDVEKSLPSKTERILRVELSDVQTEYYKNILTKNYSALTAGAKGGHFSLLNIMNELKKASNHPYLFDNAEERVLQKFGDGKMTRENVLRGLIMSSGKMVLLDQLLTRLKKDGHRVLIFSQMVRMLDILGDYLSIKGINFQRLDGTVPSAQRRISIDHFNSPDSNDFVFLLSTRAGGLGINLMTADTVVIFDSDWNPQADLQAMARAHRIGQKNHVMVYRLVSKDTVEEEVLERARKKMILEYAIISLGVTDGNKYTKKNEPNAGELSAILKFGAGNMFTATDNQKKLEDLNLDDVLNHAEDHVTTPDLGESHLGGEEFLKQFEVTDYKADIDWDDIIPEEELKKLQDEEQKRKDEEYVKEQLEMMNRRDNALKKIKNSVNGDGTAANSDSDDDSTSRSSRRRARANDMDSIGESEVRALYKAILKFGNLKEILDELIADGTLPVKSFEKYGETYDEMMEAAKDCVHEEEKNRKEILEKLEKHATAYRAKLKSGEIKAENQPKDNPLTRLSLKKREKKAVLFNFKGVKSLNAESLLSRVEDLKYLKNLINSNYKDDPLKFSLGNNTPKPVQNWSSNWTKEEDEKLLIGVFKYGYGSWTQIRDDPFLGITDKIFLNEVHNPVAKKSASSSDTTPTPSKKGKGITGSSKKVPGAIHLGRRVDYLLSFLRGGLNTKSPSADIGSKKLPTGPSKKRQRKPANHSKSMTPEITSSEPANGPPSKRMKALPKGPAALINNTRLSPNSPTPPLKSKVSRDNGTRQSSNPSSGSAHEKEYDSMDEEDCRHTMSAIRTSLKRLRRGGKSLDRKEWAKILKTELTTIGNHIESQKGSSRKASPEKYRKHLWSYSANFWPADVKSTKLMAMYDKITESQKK
Chain of Protein translocase subunit SecA (Escherichia coli (strain K12)) (P10408 whole entry): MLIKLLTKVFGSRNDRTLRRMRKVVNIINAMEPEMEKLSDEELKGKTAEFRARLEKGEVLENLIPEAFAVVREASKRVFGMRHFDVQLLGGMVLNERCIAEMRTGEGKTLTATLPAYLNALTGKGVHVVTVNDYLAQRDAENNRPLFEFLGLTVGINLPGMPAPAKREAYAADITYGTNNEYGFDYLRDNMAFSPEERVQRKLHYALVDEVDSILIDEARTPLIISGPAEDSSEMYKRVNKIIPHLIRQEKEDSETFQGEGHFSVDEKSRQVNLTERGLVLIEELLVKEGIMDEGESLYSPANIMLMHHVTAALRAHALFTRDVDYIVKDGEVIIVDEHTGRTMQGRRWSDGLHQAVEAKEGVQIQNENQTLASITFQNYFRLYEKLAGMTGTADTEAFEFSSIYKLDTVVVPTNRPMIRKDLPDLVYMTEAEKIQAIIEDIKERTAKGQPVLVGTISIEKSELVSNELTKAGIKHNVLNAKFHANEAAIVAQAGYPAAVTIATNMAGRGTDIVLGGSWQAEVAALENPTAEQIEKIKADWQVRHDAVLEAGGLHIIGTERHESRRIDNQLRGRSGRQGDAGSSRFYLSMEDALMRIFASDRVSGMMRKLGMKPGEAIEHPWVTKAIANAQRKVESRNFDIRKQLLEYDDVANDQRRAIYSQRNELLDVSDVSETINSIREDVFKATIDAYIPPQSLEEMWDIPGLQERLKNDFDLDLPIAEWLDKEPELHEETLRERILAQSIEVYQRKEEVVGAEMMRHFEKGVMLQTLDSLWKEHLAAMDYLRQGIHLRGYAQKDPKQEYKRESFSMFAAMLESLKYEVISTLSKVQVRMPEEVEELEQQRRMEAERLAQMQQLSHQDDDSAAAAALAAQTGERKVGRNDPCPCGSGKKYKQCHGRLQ
Chain of Sialic acid-binding Ig-like lectin 9 (Homo sapiens) (Q9Y336 whole entry): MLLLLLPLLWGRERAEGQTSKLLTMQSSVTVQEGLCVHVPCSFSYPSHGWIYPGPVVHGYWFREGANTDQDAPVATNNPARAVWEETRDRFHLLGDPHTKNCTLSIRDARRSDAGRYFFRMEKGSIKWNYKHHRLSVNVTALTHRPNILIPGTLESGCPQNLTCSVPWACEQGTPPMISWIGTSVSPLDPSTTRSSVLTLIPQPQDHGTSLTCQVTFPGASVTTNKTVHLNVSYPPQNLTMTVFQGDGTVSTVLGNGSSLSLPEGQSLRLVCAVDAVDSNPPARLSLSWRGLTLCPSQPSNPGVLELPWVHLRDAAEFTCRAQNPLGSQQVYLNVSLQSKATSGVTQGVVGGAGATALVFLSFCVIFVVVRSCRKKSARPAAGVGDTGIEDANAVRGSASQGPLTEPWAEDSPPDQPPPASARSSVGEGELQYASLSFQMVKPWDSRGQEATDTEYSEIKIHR

`COc1ccccc1C(O)CNC(=O)NCc1cccnc1OC` (stereo unspecified): the Percent Effect in [1] is -5.38%; in test [2], 12.7%; in [3], 3.02%; in test [4], -9.15%; in the test with Trypanosoma cruzi, -7.84%; in [5], -0.38%. For the same molecule, the Percent Effect in [6] was 6.63%; in the test listed under Homo sapiens, 30.3%; in test [7], 1.48%; in test [8], 13.9%; in [9] it was -5.07%.

For the molecule `Cc1cc(C)n(CC2CN(Cc3cccc(C(N)=O)c3)CCO2)n1` (stereo unspecified), the Percent Effect in test [1] was -2.43%; in test [2], 16.2%; in test [3], 8.27%; in test [4], -0.119%; with Trypanosoma cruzi it was 4.69%; in test [5], 8.75%. Moreover, the Percent Effect is 20.7% in test [6]; 18.8% in the test filed under Homo sapiens; 7.92% in test [7]; 20.7% in test [8]; 97.6% in [9].

For `CN(C)C(=O)NC1COC2(CCN(C(=O)Nc3ccccc3)CC2)C1` (stereo unspecified), the Percent Effect was 5.37% in test [1]; 18.7% in test [2]; 1.41% in test [3]; -7.63% in test [4]; -3.54% in the test with Trypanosoma cruzi; 0.699% in test [5]. For the same molecule, the Percent Effect in test [6] was 8.72%; in the test listed under Homo sapiens, 3.6%; in [7], -1.06%; in test [8], 6.41%; in test [9] it was 2.03%.

`CN1CCN(c2cc(CCNC(=O)C3CCC3)nc(C3CC3)n2)CC1`: the Percent Effect is -1.04% in test [1]; 12.2% in test [2]; 4.69% in [3]; 0.557% in test [4]; -4.74% in the test with Trypanosoma cruzi; -0.232% in [5]. Besides, the Percent Effect was 14.2% in test [6]; 15.8% in the test listed under Homo sapiens; 4.3% in [7]; 9.09% in test [8]; -9.84% in test [9].

On to `Cc1cccn2c(=O)cc(OC(=O)c3ccccc3)nc12`, for which the Percent Effect in test [1] was 1.09%; in test [2], 0%; in [3], 45.4%; in test [4], -1.9%; in the test on Trypanosoma cruzi, -4.97%; in test [5], -14.2%. The Percent Effect in test [6] is 5.27%; in the test listed under Homo sapiens, -1.07%; in test [7] it was 0%; in [8], 0%; in test [9] it was -3.23%.

Regarding `Cc1cc(C(=O)NCCN2CCCC(C)C2)nn1C` (stereo unspecified), the Percent Effect in test [1] was -4.5%; in [2] it was 5.2%; in [3] it was -3.57%; in [4] it was -8.23%; in the test with Trypanosoma cruzi, -0.187%; in test [5] it was 0%. Moreover, the Percent Effect in test [6] was 0.169%; in the test filed under Homo sapiens, 27.8%; in test [7] it was 3.88%; in test [8] it was 7.32%; in test [9], -0.528%.

Regarding `O=C(c1ccncc1)N1C[C@@H]2CC[C@H](C1)N(C(=O)N1CCOCC1)C2`, the Percent Effect in [1] is -0.807%; in test [2], 2.67%; in test [3], -4.2%; in test [4] it was 3.79%; with Trypanosoma cruzi, -4.38%; in [5], 4.69%. Further, the Percent Effect is 15.5% in test [6]; 10.6% in the test listed under Homo sapiens; 6.01% in test [7]; 13.6% in [8]; -5.41% in test [9].

With `CCOCCCn1c(NC(=O)c2ccc(C)nc2)nc2ccccc21`, the Percent Effect in [1] is -10.1%; in test [2] it was 7.79%; in test [3] it was 10.5%; in test [4], 3.52%; with Trypanosoma cruzi, 2.25%; in test [5], 0%. Further, the Percent Effect was 4.56% in test [6]; -7.49% in the test listed under Homo sapiens; 4.85% in test [7]; 14.6% in test [8]; 0.139% in [9].

Turning to `Cc1cnn(CC2CCCCN2Cc2nnc(C3CC3)n2C)c1` (stereo unspecified), the Percent Effect in [1] was -1.18%; in test [2] it was -1.27%; in test [3], 5%; in [4], -0.259%; in the test on Trypanosoma cruzi, 5.85%; in [5], 0.215%. The Percent Effect in test [6] is 8.75%; in the test filed under Homo sapiens, -10.1%; in test [7] it was 3.12%; in test [8] it was 5.06%; in [9], -2.78%.

Take `COCCn1cc(C(=O)N2CCCC2c2cccc(F)c2)ccc1=O` (stereo unspecified): the Percent Effect in test [1] is 1.54%; in test [2], -5.41%; in test [3], -0.655%; in test [4], 0.523%; in the test with Trypanosoma cruzi, -2.7%; in [5], 2.38%. The Percent Effect in [6] is 7.07%; in the test filed under Homo sapiens it was -0.304%; in test [7], -2.65%; in test [8] it was -56.1%; in test [9] it was -2.35%.

`CC(C)C(NC(=O)NCCNc1ccccn1)c1cccs1` (stereo unspecified): the Percent Effect is -6.06% in [1]; 18.2% in test [2]; -14.7% in [3]; 6.36% in test [4]; -0.187% in the test with Trypanosoma cruzi; 4.98% in [5]. For the same molecule, the Percent Effect in test [6] was 10.8%; in the test filed under Homo sapiens it was 8.29%; in test [7], 9.71%; in [8] it was 26.8%; in [9], -7.99%.
